Source: PMC7819943, “Rice protein-binding microarrays: a tool to detect cis-acting elements near promoter regions in rice”
Whole data set: some 35,000 sequences, median “fluorescence intensity (a.u.)” near 10,000, cut for the highest 2% near 52,000. The full list was thinned out, with the highest values kept by preference.

What follows are sequences tested against T1, OsWOX13 (Oryza sativa, UniProt Q5QMM3 1-267) (assay: protein-binding microarray (RPBM); PBS, 2% BSA, 51.3 ng/ul salmon testes DNA, 50 uM zinc acetate, 200 nM TF, 25 C, 1 h; high values mean tight binding). Settings: protein: recombinant; tags: N-terminal polyhistidine and DsRed monomer fusion (pET32a); label: CyDye5-dUTP incorporated in the synthesized complementary strand; 3' TTTTT single-stranded linker to array surface; dsDNA, one strand shown.
T1 sequence: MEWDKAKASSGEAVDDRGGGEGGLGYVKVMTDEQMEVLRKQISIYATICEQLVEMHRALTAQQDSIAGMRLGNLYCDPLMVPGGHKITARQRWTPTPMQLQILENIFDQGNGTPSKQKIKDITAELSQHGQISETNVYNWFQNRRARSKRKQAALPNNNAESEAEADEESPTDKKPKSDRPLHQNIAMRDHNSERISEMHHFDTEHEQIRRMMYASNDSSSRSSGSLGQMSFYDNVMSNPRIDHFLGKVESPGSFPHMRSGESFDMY
In short: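 Binding signal here means per-feature fluorescence intensity in arbitrary units. The values were read on an Axon 4000B scanner after a custom Agilent array, double-stranded by primer extension with Cy5-dUTP, was incubated with 200 nM protein at 25 °C for 1 h in PBS with 2% BSA, salmon testes DNA and 50 µM zinc acetate, then washed. The proteins were transcription factors with an N-terminal polyhistidine tag and DsRed, expressed in E. coli BL21-CodonPlus and purified on Ni–NTA.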

Sequence	binding signal
AAACCAATTTCAATTACCAATTACTCCCTAATATTAGCTACGGAGTCACCTAGTGCAG	18900 fluorescence intensity (a.u.)
CTCCGGTTTAATTTTAATTGATGTTTTGGACAATGGCACGCGGAGTCACCTAGTGCAG	44900 fluorescence intensity (a.u.)
CATAAACTGAAGCTCATAATTGTTTGTGAAATCGTTTATCCGGAGTCACCTAGTGCAG	16900 fluorescence intensity (a.u.)
AGCAATGCAACGATTATTAATTTAATTTGCACATGTATTGCGGAGTCACCTAGTGCAG	5900 fluorescence intensity (a.u.)
CATTAATTAGATTGAGACAGTACTGAGATGATTGCCGCCCCGGAGTCACCTAGTGCAG	65200 fluorescence intensity (a.u.)
TGCTAACTTGAGATGAATGTCGAACTCCTAATTGCAGCTCCGGAGTCACCTAGTGCAG	3470 fluorescence intensity (a.u.)
CACTGCAAATTAGATCTATATATAGTGAAACATTGTGAGACGGAGTCACCTAGTGCAG	6780 fluorescence intensity (a.u.)
CAAGAACCAATAATTTGCAAACTGTAGGGCACAGTTCGATCGGAGTCACCTAGTGCAG	6920 fluorescence intensity (a.u.)
GGTTAATTATGCGAAAGAGAATCTTAATCCCAGGGGCTTTCGGAGTCACCTAGTGCAG	17600 fluorescence intensity (a.u.)
GTTGCAGATTGAGAGCCAAAGACATTATCTTGATTCTATCCGGAGTCACCTAGTGCAG	13100 fluorescence intensity (a.u.)
ATAATTGATTCAACCTCGTTCTTAATTTGATACATCCTTCCGGAGTCACCTAGTGCAG	32300 fluorescence intensity (a.u.)
CTTCTAATTATTTGATATTAGGTCATTCTCTAATATTCACCGGAGTCACCTAGTGCAG	21400 fluorescence intensity (a.u.)
TGAGGAGCAATTAATGAGTTTGATGGACAGAGATAATAGCCGGAGTCACCTAGTGCAG	9490 fluorescence intensity (a.u.)
AAAGTGACTGAATTTTAAGTCATCGGAAATTTACACGCTCCGGAGTCACCTAGTGCAG	15400 fluorescence intensity (a.u.)
AAATATTATAATTGATTGTCGATGAAACATCGGGTTGTACCGGAGTCACCTAGTGCAG	46200 fluorescence intensity (a.u.)
TTCATAATTAGCACATGTTTACTGTGGTATCACATGGACTCGGAGTCACCTAGTGCAG	25200 fluorescence intensity (a.u.)
TTCTGAATGTGATTGAATTAATTGGACTTGCGTTGACCTTCGGAGTCACCTAGTGCAG	59500 fluorescence intensity (a.u.)
ATGCTTTGATTGAAATCAAGTACTCTGAAGCTAGTCATTCCGGAGTCACCTAGTGCAG	56700 fluorescence intensity (a.u.)
TGTGATGAATTGAGCGAACCAGCAGGGCTTCGCCGCTCCCCGGAGTCACCTAGTGCAG	5470 fluorescence intensity (a.u.)
ACAGTGTAATTACACTATGATTGTACTGTAATTACATTTGCGGAGTCACCTAGTGCAG	44000 fluorescence intensity (a.u.)
TTTCAAATCAAATCCAATCCTCCTCCTCCAGATCTCTCCACGGAGTCACCTAGTGCAG	3410 fluorescence intensity (a.u.)
TTTTCTGGTGGCAAGATGATTGAGATATACACCTTGAAGTCGGAGTCACCTAGTGCAG	7690 fluorescence intensity (a.u.)
CAGGTGCTCTAACTACTATGTAATTGAACCACTGACATGTCGGAGTCACCTAGTGCAG	5510 fluorescence intensity (a.u.)

Sequence	binding signal
TTGTATAAATTGGCTATTAGATTGGCTATAGATTAATTGGCGGAGTCACCTAGTGCAG	58900 fluorescence intensity (a.u.)
TGAGTGATGACAGTAAGTAACTGAATCTGCTGAGTTCTGACGGAGTCACCTAGTGCAG	6590 fluorescence intensity (a.u.)
CATGATAGATCAGGCAGAGAGCAGATCAGAGCAAGCATGTCGGAGTCACCTAGTGCAG	11800 fluorescence intensity (a.u.)
TTGAATGACTACGAATTTGTTTAAATATTTGCATTCCATCCGGAGTCACCTAGTGCAG	7180 fluorescence intensity (a.u.)
TTGTGATTGATTTCACACCCAAACAACAAGTAGTCAGCTACGGAGTCACCTAGTGCAG	61300 fluorescence intensity (a.u.)
GATAGATAGATAGATACATACACACAAACATAAGTAGCTACGGAGTCACCTAGTGCAG	19100 fluorescence intensity (a.u.)
TGTAATTTGTTCTTGTTATCATCAATCCCATATAAACTGGCGGAGTCACCTAGTGCAG	22300 fluorescence intensity (a.u.)
ATGGATATAAATTGATGAGTACAGTCCTGAGAACTGCAAGCGGAGTCACCTAGTGCAG	32600 fluorescence intensity (a.u.)
AAATAATGTACAAAAGGTGATAGATGAAACAATAAAGTAGCGGAGTCACCTAGTGCAG	4460 fluorescence intensity (a.u.)
CAACTTGATTAGTAGTAGTACTAGTTTGATTTTGTCCTGGCGGAGTCACCTAGTGCAG	54200 fluorescence intensity (a.u.)
ATCTGTAATTTATTTTATTATTAGTCTACGCTTAATACTTCGGAGTCACCTAGTGCAG	22000 fluorescence intensity (a.u.)
TAAAATTAAATTTACAAGGGTTAATTCGCGAGTAATAACGCGGAGTCACCTAGTGCAG	12300 fluorescence intensity (a.u.)
CGTCTGGGGTTTGATTGGGATTGAGGCGAATTCGGGCGGTCGGAGTCACCTAGTGCAG	34000 fluorescence intensity (a.u.)
TCAAAATTGGAAGTTTGATTGAAATTGGAACGATGTGACGCGGAGTCACCTAGTGCAG	61400 fluorescence intensity (a.u.)
TTAGTTTAATTAAATGTAACATTGAGTATATTTTGATAATCGGAGTCACCTAGTGCAG	16700 fluorescence intensity (a.u.)
CCAAATGATTAATTTGGAGGACTTATTTGGACGTTTTGAACGGAGTCACCTAGTGCAG	42300 fluorescence intensity (a.u.)
AGAAAATTAATGTTCAACAAACTCGTCACAAATTAAGTTTCGGAGTCACCTAGTGCAG	13600 fluorescence intensity (a.u.)
ATATTTTAAATAGTACTAAATTATTCTATAAATTTGGTCACGGAGTCACCTAGTGCAG	4350 fluorescence intensity (a.u.)
CTAAATTTGTAATTGTAATGTACTACTTTAATCCTTCGTACGGAGTCACCTAGTGCAG	53100 fluorescence intensity (a.u.)
TATGATTAAAATTGTTTTGAACCATTGCACGCACCAGCATCGGAGTCACCTAGTGCAG	18500 fluorescence intensity (a.u.)
TTTTGAAATTTCAGATTATTTTGTGTGGTTTTGTAATTTGCGGAGTCACCTAGTGCAG	4570 fluorescence intensity (a.u.)
TGTGAGTGATCAAATAATTGATCATAATTTTCTATCGATTCGGAGTCACCTAGTGCAG	37500 fluorescence intensity (a.u.)
TAACTAATTATGTACTAACAAATTAGCTAGTCTACCATGCCGGAGTCACCTAGTGCAG	56600 fluorescence intensity (a.u.)
